In the supplement of paper PMC11732987, “Enantioselective OTUD7B fragment discovery through chemoproteomics screening and high-throughput optimisation” (Communications Chemistry, 2025):

Experiments:
Assay in all cases: log2 ratio of Biotin-Ahx-Ub-VS probe labelling (fragment/DMSO); higher = less target engagement (more negative = stronger competition), active = hit call of the paper (q ≤ 0.05, log2 ratio ≤ -1)
Conditions in all cases: compound concentration: 200 uM; treatment time: 3 h
USP9X = USP9X (UniProt Q93008)
Sequence of USP9X (Q93008 whole entry, the tested form may be a part): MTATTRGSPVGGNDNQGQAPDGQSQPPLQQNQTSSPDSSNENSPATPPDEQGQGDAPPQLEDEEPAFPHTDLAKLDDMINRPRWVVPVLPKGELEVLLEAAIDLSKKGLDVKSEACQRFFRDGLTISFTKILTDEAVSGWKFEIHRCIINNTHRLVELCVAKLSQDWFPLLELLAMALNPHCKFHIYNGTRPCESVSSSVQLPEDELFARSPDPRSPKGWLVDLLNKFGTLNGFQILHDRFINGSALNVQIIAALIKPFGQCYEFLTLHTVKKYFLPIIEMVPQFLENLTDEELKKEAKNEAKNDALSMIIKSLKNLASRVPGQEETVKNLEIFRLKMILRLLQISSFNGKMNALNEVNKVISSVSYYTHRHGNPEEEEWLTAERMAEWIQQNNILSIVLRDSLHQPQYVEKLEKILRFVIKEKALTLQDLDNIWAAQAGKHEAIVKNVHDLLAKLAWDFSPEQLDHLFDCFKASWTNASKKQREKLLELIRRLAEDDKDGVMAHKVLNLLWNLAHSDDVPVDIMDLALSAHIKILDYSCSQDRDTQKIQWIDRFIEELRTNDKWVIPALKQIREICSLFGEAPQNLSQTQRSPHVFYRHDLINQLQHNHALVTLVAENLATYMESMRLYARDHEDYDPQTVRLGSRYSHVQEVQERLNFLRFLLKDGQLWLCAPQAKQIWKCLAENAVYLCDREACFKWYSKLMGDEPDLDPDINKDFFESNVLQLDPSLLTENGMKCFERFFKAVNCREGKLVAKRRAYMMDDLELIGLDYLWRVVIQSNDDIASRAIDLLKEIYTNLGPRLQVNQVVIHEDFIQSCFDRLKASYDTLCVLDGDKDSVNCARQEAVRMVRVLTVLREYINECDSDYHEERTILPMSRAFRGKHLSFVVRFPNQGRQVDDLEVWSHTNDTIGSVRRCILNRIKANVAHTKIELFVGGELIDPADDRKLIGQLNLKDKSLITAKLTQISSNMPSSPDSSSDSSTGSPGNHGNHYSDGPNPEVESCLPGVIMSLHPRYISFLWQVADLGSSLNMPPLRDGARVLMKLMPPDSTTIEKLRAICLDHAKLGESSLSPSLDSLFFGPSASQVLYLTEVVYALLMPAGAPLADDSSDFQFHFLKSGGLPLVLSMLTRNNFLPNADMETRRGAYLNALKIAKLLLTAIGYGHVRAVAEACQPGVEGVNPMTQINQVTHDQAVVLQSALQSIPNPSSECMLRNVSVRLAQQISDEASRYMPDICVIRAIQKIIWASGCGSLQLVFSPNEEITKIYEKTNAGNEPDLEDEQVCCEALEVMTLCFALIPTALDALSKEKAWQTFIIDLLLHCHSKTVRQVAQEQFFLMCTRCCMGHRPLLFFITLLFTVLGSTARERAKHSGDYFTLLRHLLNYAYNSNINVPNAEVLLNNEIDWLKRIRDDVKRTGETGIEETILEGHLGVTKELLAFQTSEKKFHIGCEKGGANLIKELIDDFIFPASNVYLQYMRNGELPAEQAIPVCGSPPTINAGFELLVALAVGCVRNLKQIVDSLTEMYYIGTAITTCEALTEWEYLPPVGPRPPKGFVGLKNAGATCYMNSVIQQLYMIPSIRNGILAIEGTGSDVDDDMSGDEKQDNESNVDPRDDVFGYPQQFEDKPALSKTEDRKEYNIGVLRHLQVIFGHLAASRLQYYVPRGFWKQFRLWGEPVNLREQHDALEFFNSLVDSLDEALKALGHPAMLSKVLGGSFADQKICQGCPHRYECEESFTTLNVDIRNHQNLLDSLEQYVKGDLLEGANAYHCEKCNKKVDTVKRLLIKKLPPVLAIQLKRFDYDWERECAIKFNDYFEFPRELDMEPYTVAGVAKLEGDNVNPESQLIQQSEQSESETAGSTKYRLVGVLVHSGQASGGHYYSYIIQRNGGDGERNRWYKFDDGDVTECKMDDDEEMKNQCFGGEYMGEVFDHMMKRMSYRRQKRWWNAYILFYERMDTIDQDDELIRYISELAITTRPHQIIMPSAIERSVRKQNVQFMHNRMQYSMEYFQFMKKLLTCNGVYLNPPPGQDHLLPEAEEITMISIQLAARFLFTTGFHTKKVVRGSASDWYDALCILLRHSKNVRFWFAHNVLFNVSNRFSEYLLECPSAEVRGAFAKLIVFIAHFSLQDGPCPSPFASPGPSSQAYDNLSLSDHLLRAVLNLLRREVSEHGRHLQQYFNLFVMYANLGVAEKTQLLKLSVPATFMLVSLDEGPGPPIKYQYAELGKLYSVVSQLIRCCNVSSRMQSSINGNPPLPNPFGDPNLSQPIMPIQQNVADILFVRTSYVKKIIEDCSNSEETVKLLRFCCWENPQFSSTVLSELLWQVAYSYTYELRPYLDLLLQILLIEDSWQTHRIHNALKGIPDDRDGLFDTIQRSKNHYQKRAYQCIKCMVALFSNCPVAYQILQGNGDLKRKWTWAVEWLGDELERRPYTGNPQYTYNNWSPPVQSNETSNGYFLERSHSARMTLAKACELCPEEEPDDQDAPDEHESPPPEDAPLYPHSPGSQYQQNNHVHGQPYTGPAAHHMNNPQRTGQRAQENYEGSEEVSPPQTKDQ
Method in brief: (§1)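 HEK293T lysate in Tris/CHAPS/IGEPAL buffer with protease inhibitors (495 µg per sample) was given fragment at 200 µM or vehicle for 3 h, in triplicate. It then received Biotin-Ahx-Ub-VS at 0.5 µM final for 1 h. Labelled DUBs were NeutrAvidin-enriched, digested with LysC and trypsin, and run by diaPASEF LC-MS/MS. Values are average log2 fragment/vehicle ratios by unpaired t-test on global-median-normalised Spectronaut quantities of proteins with ≥2 unique peptides.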

UniProt O00487 = target: UniProt O00487
Method in brief: as §1

UniProt O00507 = target: UniProt O00507
Sequence of UniProt O00507 (O00507 whole entry): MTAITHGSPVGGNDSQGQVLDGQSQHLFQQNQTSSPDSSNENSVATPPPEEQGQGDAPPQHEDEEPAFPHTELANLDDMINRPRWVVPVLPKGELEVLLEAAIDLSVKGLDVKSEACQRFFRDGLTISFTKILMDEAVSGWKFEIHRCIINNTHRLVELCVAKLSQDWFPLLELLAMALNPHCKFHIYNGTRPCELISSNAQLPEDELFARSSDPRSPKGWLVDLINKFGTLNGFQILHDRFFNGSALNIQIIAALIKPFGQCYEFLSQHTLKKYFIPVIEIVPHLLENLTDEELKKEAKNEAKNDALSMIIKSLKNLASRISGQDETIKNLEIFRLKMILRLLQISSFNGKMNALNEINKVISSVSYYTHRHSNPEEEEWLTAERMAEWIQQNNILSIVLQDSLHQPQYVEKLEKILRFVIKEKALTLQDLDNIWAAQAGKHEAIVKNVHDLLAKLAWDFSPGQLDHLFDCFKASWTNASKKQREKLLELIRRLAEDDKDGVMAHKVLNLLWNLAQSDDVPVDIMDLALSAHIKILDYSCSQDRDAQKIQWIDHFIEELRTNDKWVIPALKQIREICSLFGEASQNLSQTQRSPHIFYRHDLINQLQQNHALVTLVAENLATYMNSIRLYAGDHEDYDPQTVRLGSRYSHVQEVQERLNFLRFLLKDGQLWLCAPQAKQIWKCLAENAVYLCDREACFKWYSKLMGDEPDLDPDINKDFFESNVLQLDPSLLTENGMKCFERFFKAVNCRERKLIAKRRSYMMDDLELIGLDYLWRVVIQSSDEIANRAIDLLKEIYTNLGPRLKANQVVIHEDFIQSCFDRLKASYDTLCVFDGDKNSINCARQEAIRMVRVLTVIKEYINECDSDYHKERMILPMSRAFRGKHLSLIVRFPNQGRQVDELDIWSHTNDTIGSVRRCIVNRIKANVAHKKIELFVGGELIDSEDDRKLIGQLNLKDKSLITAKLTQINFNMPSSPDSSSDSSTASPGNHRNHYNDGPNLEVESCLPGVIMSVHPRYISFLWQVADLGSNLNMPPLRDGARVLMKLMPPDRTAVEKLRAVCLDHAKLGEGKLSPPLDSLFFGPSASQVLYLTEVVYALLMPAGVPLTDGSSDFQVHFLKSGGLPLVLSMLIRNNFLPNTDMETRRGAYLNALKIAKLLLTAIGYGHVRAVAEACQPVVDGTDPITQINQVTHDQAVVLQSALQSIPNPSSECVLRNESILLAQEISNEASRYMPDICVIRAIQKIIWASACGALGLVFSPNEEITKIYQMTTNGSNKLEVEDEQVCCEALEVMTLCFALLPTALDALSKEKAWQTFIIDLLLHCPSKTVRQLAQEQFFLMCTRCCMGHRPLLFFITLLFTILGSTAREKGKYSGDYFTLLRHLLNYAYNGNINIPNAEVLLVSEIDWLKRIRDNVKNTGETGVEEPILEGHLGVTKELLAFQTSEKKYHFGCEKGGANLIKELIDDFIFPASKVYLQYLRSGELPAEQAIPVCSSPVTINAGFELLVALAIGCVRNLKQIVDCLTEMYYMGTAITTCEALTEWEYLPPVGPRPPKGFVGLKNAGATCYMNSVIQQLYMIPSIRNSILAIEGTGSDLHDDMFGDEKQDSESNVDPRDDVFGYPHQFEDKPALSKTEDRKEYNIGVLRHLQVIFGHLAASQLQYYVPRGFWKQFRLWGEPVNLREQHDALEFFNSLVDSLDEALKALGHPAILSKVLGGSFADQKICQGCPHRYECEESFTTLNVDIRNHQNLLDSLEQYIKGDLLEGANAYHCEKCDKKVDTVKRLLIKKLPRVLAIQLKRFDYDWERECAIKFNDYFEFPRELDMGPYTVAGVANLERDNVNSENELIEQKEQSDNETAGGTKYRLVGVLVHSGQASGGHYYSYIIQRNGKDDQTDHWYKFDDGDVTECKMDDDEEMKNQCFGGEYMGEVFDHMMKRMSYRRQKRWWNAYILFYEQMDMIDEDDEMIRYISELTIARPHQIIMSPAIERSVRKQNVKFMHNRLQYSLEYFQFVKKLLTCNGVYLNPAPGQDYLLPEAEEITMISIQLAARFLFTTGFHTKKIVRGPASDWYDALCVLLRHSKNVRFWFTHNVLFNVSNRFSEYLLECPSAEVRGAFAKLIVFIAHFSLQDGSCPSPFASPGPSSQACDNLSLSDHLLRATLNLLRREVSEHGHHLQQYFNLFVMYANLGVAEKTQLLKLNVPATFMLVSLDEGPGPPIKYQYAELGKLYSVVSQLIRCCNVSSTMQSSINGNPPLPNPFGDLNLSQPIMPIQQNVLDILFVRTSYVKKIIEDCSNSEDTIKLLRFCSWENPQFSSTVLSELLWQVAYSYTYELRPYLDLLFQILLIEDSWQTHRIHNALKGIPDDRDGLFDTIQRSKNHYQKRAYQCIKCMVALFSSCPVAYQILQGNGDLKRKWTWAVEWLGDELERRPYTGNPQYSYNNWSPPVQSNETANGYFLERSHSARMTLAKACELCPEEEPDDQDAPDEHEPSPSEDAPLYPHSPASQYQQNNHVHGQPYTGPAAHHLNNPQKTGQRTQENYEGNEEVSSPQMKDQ
Method in brief: as §1

UniProt P51784 = target: UniProt P51784
Method in brief: as §1

UniProt Q5T2D3 = target: T1, UniProt Q5T2D3
T1 sequence (whole entry): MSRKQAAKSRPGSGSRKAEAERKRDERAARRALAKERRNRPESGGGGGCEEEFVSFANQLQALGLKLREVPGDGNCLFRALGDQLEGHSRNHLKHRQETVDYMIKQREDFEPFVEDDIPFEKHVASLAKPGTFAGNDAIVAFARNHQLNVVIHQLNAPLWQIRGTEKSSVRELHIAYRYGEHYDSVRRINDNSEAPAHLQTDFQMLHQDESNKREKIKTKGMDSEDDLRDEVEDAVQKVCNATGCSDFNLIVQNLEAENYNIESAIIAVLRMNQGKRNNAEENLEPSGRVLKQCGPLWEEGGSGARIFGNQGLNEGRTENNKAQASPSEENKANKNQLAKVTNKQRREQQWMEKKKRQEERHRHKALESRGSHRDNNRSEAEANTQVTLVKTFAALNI
Method in brief: as §1

UniProt Q8TE49 = target: T2, UniProt Q8TE49
T2 sequence (whole entry): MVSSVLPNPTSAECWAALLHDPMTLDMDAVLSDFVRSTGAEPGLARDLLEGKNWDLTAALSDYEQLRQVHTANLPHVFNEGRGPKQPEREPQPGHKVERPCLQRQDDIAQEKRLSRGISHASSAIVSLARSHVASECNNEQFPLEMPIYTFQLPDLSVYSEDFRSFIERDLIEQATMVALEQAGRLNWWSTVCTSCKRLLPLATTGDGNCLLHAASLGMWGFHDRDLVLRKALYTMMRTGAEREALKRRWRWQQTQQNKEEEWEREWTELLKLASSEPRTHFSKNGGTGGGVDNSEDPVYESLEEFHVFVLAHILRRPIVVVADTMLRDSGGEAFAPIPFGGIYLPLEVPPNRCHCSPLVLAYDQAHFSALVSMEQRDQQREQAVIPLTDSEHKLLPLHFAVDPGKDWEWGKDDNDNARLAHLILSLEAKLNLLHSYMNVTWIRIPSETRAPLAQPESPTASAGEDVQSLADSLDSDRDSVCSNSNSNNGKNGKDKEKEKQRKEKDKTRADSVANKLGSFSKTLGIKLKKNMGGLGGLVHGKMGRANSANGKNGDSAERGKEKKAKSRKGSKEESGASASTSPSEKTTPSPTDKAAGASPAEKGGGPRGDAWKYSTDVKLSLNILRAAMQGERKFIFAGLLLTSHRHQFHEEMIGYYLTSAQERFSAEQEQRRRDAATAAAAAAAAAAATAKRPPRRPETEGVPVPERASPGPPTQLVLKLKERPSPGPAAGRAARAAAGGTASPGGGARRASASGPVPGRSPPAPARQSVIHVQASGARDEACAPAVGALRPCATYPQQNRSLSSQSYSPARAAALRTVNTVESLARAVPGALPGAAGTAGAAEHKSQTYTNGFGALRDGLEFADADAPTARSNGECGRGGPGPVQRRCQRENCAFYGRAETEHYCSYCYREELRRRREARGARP
Method in brief: as §1

UniProt Q9P2H5 = target: T3, UniProt Q9P2H5
T3 sequence (whole entry): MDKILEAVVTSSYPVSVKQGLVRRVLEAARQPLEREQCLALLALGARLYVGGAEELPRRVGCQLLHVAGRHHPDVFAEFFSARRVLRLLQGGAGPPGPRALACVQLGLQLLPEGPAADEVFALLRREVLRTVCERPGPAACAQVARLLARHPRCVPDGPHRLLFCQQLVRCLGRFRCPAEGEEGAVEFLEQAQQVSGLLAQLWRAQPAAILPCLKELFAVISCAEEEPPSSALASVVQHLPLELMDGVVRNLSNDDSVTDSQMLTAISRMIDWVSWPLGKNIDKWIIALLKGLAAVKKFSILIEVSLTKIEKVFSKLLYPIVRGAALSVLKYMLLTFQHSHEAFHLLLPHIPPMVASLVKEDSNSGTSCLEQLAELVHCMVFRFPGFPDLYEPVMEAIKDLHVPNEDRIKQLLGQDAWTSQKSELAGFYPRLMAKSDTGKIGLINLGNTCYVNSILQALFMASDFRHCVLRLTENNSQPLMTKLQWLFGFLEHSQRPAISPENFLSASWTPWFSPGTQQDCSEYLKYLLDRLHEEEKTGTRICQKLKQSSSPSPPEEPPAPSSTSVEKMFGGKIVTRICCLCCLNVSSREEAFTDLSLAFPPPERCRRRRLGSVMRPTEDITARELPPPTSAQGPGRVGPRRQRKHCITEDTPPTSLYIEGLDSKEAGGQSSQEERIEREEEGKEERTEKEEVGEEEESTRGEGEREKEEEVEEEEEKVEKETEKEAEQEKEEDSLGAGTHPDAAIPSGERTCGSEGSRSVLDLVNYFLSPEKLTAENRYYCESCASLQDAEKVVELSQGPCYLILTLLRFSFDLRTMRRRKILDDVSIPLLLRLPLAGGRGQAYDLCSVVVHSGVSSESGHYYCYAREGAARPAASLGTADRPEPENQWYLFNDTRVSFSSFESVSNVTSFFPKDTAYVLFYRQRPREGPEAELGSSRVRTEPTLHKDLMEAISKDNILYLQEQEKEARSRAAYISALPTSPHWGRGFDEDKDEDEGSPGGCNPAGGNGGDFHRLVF
Method in brief: as §1

UniProt Q9UGI0 = target: T4, UniProt Q9UGI0
T4 sequence (whole entry): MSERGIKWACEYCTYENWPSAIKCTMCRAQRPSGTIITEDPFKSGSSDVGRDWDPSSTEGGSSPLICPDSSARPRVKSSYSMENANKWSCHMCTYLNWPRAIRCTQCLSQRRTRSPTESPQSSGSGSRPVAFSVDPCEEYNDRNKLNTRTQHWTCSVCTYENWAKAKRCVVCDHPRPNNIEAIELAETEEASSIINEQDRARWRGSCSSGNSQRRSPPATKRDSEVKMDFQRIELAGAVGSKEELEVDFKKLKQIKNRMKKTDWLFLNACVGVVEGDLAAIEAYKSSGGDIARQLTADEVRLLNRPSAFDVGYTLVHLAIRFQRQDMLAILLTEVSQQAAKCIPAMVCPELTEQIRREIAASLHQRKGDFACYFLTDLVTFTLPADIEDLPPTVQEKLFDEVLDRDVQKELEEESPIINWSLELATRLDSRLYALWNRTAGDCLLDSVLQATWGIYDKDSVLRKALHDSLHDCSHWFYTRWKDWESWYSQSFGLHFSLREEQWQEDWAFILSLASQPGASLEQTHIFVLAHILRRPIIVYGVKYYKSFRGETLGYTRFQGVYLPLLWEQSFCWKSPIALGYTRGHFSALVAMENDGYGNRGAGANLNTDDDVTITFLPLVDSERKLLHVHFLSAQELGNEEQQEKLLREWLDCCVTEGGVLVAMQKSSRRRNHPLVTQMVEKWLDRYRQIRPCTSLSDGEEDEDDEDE
Method in brief: as §1

YOD1 = target: T5, YOD1 (UniProt Q5VVQ6)
T5 sequence (whole entry): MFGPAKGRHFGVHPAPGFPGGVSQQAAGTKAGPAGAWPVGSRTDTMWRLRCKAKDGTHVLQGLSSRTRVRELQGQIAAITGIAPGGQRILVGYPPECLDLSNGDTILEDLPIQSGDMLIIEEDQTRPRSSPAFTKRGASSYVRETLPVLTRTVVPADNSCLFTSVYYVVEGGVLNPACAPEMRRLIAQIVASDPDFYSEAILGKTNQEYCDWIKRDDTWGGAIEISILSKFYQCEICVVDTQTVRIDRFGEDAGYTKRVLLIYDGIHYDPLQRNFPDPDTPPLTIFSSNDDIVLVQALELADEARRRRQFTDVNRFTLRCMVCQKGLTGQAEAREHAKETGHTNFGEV
Method in brief: as §1

Measured: log2 ratio of Biotin-Ahx-Ub-VS probe labelling

Cl.O=C(CCl)N1CCC(n2nc3ccccc3n2)CC1
inactive: USP9X -0.485 | UniProt O00487 -0.114 | UniProt O00507 -0.531 | UniProt P51784 -0.268 | UniProt Q5T2D3 -0.193 | UniProt Q8TE49 -0.712 | UniProt Q9P2H5 -0.415 | UniProt Q9UGI0 -0.422 | YOD1 -0.0827
